Residue numbers refer to the chain shown, from its start. The full ranking holds about 24,000 sequences; the median of “enrichment r” is about 0.99, and the highest 2% start at about 3.7. What follows is part of a selection rich in the highest values, with near analogues and random picks from the rest.
T1: UNK ZnF1-3 (human, UniProt Q9C0B0 31-174)
T1 sequence: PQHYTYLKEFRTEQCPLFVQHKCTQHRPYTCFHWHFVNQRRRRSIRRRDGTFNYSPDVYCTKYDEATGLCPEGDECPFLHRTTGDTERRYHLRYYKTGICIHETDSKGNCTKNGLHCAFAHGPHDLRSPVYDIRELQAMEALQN

B1: 153895285_153895405_106_5pUTR_ENSG00000143614_ENST00000368655|human|control|control (ssRNA)
RNA: GGGAGUUCUACAGUCCGACGAUCGGCACAGGGGAUCCAGACCCUGCUGACGGGACUAGGGACGGGGGUAGGGGAGGGGGGCGGGCCGGACCGGGGCGGGCGGGCGGAGCAGACACUGCGGUACAGACGGGGGCAGCGGCGGCGCAACAGAGGAUUGAGCAUCA
B2: chr14:76904540:76904541:+_ENSMUSG00000022010_ENSMUST00000022587|mus_mus|FALSE|FALSE (ssRNA)
RNA: GGGAGUUCUACAGUCCGACGAUCAAAGAAAUGGAAAAAUGUCUCAGUUGGUAAACUCCUAGAUCCAUCGCCACUGGUCUACACCAUUGGGAUUUCAUGCAAUUGCAGCCAAAUUAAAAAAACAGCCCCGUGGAAAAAAAAGAGCAACAGAGGAUUGAGCAUCA
B3: chr1:88750987:88750988:+_ENSMUSG00000053333_ENSMUST00000065694|mus_mus|FALSE|FALSE (ssRNA)
RNA: GGGAGUUCUACAGUCCGACGAUCUGAUAAGCCUCUUGUGUCCUGUGGUAUGGGGGUGUUCUCAUCUUUCAUAACUGGAGUACUAGAAUCUUCUUUUCCUCUGUCAGGAGUAGAGAUUGACAAUUUCUUAACACCAUCAACCAGCAACAGAGGAUUGAGCAUCA
B4: chr18:33744517:33744518:+_ENSG00000134759_ENST00000351393|hu_hu|motif|central (ssRNA)
RNA: GGGAGUUCUACAGUCCGACGAUCUAAGAACUUCUCAUUAGGUGAGAAGGCCAUCUGCGUGACUGUCAAACUGUGGAAAACGGAAUUCUGCACCUGUUUCCAAGAUGUAGUGUUCCAAAGAAUGAUAGCUGCAUGCUCUUUCUUCAACAGAGGAUUGAGCAUCA
B5: chr4:115894766:115894767:+_ENSMUSG00000028698_ENSMUST00000030464|mus_hu|mus_mus_mus_hu_True|38_38 (ssRNA)
RNA: GGGAGUUCUACAGUCCGACGAUCUUCCACACGGAAAUGUACUUCGGGUUUUCCAACGGCCAGUACCAGUCCGGCCAAACUACCCGAACAGGGUCCUGUCCUCCUCUCCUACAGAACACAACAAAAUGCCCCCGAACUUUCAAGCAACAGAGGAUUGAGCAUCA
B6: chr14:31813938:31813939:-_ENSMUSG00000021917_ENSMUST00000162092|perfect_dup|motif|central (ssRNA)
RNA: GGGAGUUCUACAGUCCGACGAUCAACUAUGUAGACAGUCCACCCAAACUGUUCAGCCACGUACCCGUAGAUAAACCCAACGGUUGCAGAAAAAAGAAUGAUCCCCUGAAACAUCUGUUCAGCUAGUUUCUGCCCCUUGUAAUCCAACAGAGGAUUGAGCAUCA
B7: chr7:72892646:72892647:-_ENSG00000009954_ENST00000339594|hu_hu|FALSE|FALSE (ssRNA)
RNA: GGGAGUUCUACAGUCCGACGAUCCUUGUCACUGUGCUUCCCUGGUUUCUUGGCAGGUGGGCCUUUUUUAGGAAUGUGAAAGUUAGUGUGCAGCUUAUUGGGCGACAUCAUCUUCAUCAUUUCUUCUAGAUGUUCUUCAGGAGACAACAGAGGAUUGAGCAUCA
B8: chr10:70731730:70731731:+_ENSG00000165732_ENST00000354185|hu_hu|motif|central (ssRNA)
RNA: GGGAGUUCUACAGUCCGACGAUCAACCUCAGGGAUGUCUAACCCACGUGCAGCAACAUUGGUUGCCACCAAAACUCCAAAACGGCCAUUUCUAAAACCUUUCAGGGUGAUUUCCCUUUGCUUCUGUGGAAUGUCUCCAUGCAACAACAGAGGAUUGAGCAUCA
B9: chr3:138121269:138121270:+_ENSG00000158186_ENST00000289104|hu_hu|FALSE|FALSE (ssRNA)
RNA: GGGAGUUCUACAGUCCGACGAUCCAGGUGGCUUCCUUGUCUCUUUGAGAGGUGGGAAAGCCCGUGCCCUCUGGGCAAAGCCAGACCCUGUCUGCUCCCUGCCCACCUGCCCUUCUCCCUUCCUGUACCAAGUCCUUGGGCCAACAACAGAGGAUUGAGCAUCA
B10: chr2:209110096:209110097:-_ENSG00000138413_ENST00000345146|hu_hu|FALSE|FALSE (ssRNA)
RNA: GGGAGUUCUACAGUCCGACGAUCUUCUUCAAAGUUAUGUACCAGGUAUGUCACCUUUUGGGUUCCGUCACUUGGUGUGUAGGUUAUCUCUACUUUUCCAGGCCCAGGAACAACAAAAUCAGUUGCUCUGUAUUGAUCCCCAUACAACAGAGGAUUGAGCAUCA
B11: chr2:153237265:153237266:-_ENSMUSG00000061411_ENSMUST00000109784|mus_mus|mus_mus_mus_hu_False|1_58 (ssRNA)
RNA: GGGAGUUCUACAGUCCGACGAUCAAAAAAAAAAAAAAAAAAGUGUCCUUGUGCCCAAAGUCUCAGGUGCUUGGAGUGCAGCUAGAAACAGCUCUUUUGGAUCCCACCUCUUUCAAAAACAAAAUGUACCAACUGGUAGGCAGGCAACAGAGGAUUGAGCAUCA
B12: chr2:153237265:153237266:-_ENSMUSG00000061411_ENSMUST00000109784|mus_hu|motif|central (ssRNA)
RNA: B11 RNA with C78U, A79G, U82G, A83G, A137G, G138A, C140G, A141C, G142A
B13: chr2:153237265:153237266:-_ENSMUSG00000061411_ENSMUST00000109784|mus_mus|mus_mus_mus_hu_False|1_78 (ssRNA)
RNA: B11 RNA with G66A, C78U, A79G
B14: chr2:25965407:25965408:-_ENSG00000143970_ENST00000336112|hu_mus|FALSE|FALSE (ssRNA)
RNA: GGGAGUUCUACAGUCCGACGAUCAUGUGCUGCCGGAAUAAAAUCUCUAGGCAGGCUCUUUUCAUCAGAUGCUUGGCCUCUAGAGAAUAUGUAAUUCUCCUGGCCUAAAGUGGUUUGCUCACUCACUGGUGCCUCAGUCUUACCCAACAGAGGAUUGAGCAUCA
B15: chr2:153237265:153237266:-_ENSMUSG00000061411_ENSMUST00000109784|mus_mus|mus_mus_mus_hu_False|8_18 (ssRNA)
RNA: GGGAGUUCUACAGUCCGACGAUCAAAAAAAAAAAAAAAAAAGUGUCCUUGUGCCCAAAGUCUCAGGUGCUUGGAGUGUGGCUAGAAACAGCUCUUUUGGAUCCCACCUCUUUCAAAAAACAGUGUACCAACUGGUGGAGGCAGCAACAGAGGAUUGAGCAUCA
B16: chr11:6247107:6247108:+_ENSMUSG00000020456_ENSMUST00000003461|mus_mus|FALSE|FALSE (ssRNA)
RNA: GGGAGUUCUACAGUCCGACGAUCAAACAUAGGUUCGUCCAUCUCAUUGUGGCCAUUUCGUCGAUAACACACCAGAUCAACUACAACAUCCUUGUGGAAGGUGUUUCUCCACUCAGCUGCCACCUUGCAUACAUACAUGACAGCCAACAGAGGAUUGAGCAUCA
B17: chr15:76911001:76911002:-_ENSMUSG00000033565_ENSMUST00000166610|mus_hu|motif|central (ssRNA)
RNA: GGGAGUUCUACAGUCCGACGAUCAAGAGCAUGACAAAAUAAAAACACACAAAUUUACGUCUGAUGUUCACCUUGCCCACGGUUUUUUUUUCCUAUCUUAAAACAGUGCAAACAGGUAACUUAUGCUUUUAAAACACCACGACCCAACAGAGGAUUGAGCAUCA
B18: chr17:17165348:17165349:-_ENSG00000141030_ENST00000268717|hu_mus|motif|central (ssRNA)
RNA: GGGAGUUCUACAGUCCGACGAUCUAUUUGAGAGGUGUAUUUAGGCAGCUGUUGUACUUUGCCAAGUAAUAUCAAAGACACGGGAAUAUACUUUUUAUAUGAUUCCAACAUGAUAUGGCUGACGGCCAUGGCAGGAGUAGUUAUCAACAGAGGAUUGAGCAUCA
B19: chr8:74858975:74858976:-_ENSG00000154582_ENST00000284811|hu_mus|hu_hu_hu_mus_True|8_48 (ssRNA)
RNA: GGGAGUUCUACAGUCCGACGAUCGACCUUGUAGGUAAAAUACAUGCACACUUUUGAUAGCACAUGUGAGGGGAUCUCUCUAAAAUUGACCUCAUUGGUUUCAUUCUCAGCAAACUGACCUGGACCACUCAACAUGGCCUUUAUCAACAGAGGAUUGAGCAUCA
B20: chr2:48026839:48026840:+_ENSG00000116062_ENST00000540021|hu_hu|hu_hu_hu_mus_False|48_88 (ssRNA)
RNA: GGGAGUUCUACAGUCCGACGAUCAUAGUGAGCCACUAGCGUCCUAAAUCUCGAACAGUGGCGGUCAUCCGAAAACUGGCCGAUGAAAAACUUUCCCAGUGAAGUGUCCACAAAGCAAACACCAUACACACGAGUGUGACCAGACAACAGAGGAUUGAGCAUCA
B21: chr11:86535762:86535763:-_ENSMUSG00000047126_ENSMUST00000103186|mus_hu|FALSE|FALSE (ssRNA)
RNA: GGGAGUUCUACAGUCCGACGAUCUGCAAAGCACUGAAUGACUUUAUUUGGGACGUUAGCCCUUAGGUACACACUAAGUGCCAAUGUAGGGUCCACAGAUUUCACAAGAUCACCCAGUUCUUCAGAACAUUCCAGCUUAUCUUCCAACAGAGGAUUGAGCAUCA
B22: chr7:118226368:118226369:-_ENSMUSG00000005610_ENSMUST00000162415|mus_hu|FALSE|FALSE (ssRNA)
RNA: GGGAGUUCUACAGUCCGACGAUCCAGCAGCUGCCACCGCAGCUGCCUCCUCAGGAUCCGGUCGUCGGGGAUAGGGAAGGGAGGGGAAAGGGGAACGGAAAACAAAAAAAAGGGGGAGGGAAGGGGGAGGAAGGAGUCGGGGACCAACAGAGGAUUGAGCAUCA

What follows are binders tested against T1, UNK ZnF1-3 (assay: nsRBNS (natural sequence RNA bind-n-seq); RBNS binding buffer (assumed for nsRBNS): 25 mM Tris pH 7.5, 150 mM KCl, 3 mM MgCl2, 0.01% Triton X-100, 500 ug/ml BSA, 20 U/ml SUPERase-In, 4 C; UNK is unkempt and MSI1 is Musashi-1; names of the RNAs are library labels; protein concentration not given here; high values mean tight binding).

Row | Binder | binding signal [enrichment R]
1 | B1 | 0.68
2 | B2 | 3.35
3 | B3 | 0.857
4 | B4 | 0.574
5 | B5 | 0.864
6 | B6 | 1.33
7 | B7 | 0.485
8 | B8 | 0.937
9 | B9 | 0.645
10 | B10 | 0.472
11 | B11 | 7.14
12 | B12 | 5.88
13 | B13 | 8.18
14 | B14 | 0.767
15 | B15 | 5.27
16 | B16 | 0.764
17 | B17 | 1.59
18 | B18 | 1.03
19 | B19 | 0.645
20 | B20 | 1.19
21 | B21 | 0.581
22 | B22 | 1.19

— PMC12136788
